66 compounds from PubChem BioAssay AID504333 (National Center for Advancing Translational Sciences (NCATS), 2011) can be followed below.

In all, about 360,000 compounds went through this assay and about 16,000 (4.4%) were called active. Entries that show only a call come without a potency. About 9% were inconclusive and are not listed. Calls follow the shape of the dose curve; as a rule, active = well fitted inhibition curve with a large enough effect; inconclusive = small, poorly fitted or top-dose-only effect; inactive = no such curve, though single readings can be large or run the other way. For the sample, actives were picked, then their nearest neighbours and some compounds at random.
Potency is read from the fitted curve at half-maximal effect.

Bromodomain adjacent to zinc finger domain protein 2B (Homo sapiens), sequence (Q9UIF8 whole entry, looked up, the tested form may be a part): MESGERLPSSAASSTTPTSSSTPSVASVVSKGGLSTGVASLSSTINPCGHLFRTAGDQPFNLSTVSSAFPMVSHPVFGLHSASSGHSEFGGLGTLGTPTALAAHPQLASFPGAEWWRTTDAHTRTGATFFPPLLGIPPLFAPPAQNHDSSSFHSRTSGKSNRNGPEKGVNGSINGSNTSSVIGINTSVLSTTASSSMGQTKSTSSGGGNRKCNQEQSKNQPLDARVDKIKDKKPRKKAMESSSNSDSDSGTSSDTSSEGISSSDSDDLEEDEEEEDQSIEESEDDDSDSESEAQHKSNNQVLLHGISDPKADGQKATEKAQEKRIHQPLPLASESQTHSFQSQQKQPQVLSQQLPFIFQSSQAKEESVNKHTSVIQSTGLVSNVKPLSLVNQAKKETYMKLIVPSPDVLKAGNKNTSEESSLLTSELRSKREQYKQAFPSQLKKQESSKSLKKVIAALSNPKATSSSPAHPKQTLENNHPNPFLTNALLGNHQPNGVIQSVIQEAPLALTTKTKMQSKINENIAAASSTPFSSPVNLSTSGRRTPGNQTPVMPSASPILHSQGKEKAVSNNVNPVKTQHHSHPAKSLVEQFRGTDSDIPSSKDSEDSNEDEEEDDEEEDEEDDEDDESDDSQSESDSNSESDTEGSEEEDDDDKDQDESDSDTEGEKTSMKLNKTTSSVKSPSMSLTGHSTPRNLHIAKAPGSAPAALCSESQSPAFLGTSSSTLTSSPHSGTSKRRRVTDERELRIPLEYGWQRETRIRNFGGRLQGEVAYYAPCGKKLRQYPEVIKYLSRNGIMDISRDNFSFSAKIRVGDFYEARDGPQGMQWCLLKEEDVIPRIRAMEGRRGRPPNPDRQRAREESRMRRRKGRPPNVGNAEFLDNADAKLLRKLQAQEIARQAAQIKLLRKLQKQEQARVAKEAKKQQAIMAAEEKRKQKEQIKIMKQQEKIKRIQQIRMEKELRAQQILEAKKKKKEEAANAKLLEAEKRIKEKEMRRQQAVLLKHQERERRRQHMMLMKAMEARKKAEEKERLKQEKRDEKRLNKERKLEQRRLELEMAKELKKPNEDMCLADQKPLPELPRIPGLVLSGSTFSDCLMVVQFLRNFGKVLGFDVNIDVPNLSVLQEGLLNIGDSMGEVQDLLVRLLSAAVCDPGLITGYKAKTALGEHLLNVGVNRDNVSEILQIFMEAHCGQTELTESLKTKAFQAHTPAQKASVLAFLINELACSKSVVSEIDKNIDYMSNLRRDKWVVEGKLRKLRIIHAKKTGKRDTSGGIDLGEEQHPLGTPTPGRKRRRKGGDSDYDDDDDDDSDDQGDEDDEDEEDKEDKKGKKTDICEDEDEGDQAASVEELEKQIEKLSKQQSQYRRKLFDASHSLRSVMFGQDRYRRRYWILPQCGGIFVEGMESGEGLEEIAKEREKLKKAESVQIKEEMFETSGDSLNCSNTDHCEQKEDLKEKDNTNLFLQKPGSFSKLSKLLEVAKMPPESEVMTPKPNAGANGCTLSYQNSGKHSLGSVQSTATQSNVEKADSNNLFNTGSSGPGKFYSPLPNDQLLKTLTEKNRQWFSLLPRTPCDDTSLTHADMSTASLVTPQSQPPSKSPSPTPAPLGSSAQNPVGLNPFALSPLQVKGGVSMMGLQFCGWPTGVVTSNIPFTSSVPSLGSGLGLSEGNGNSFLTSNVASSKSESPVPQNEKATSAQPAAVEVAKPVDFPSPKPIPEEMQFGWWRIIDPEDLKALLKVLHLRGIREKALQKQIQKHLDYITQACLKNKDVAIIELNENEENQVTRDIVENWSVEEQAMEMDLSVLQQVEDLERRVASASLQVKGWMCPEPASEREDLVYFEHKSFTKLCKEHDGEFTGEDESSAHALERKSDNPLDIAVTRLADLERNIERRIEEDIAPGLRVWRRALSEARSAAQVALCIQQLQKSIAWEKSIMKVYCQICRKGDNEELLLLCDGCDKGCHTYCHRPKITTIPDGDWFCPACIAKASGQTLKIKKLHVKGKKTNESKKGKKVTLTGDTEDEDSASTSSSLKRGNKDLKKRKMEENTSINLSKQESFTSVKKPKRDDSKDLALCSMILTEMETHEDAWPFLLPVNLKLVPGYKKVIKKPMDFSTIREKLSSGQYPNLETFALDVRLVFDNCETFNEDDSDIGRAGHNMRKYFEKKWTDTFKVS

The experiment addresses Bromodomain adjacent to zinc finger domain protein 2B (Homo sapiens) (UniProt Q9UIF8). In words: qHTS Assay for Inhibitors of BAZ2B. Also: nearly all actives have a fitted effect of over 60% in size. To be noted: AlphaScreen BAZ2B-H3K14Ac peptide displacement; series mostly up to 114 µM. The gist of the method:
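AlphaScreen luminescence quantifies BAZ2B engagement of H3K14Ac peptide; the protein and biotinylated peptide are both at 50 nM final, buffer PBS pH 7.4 with 0.01% Tween-20, all steps at room temperature.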
In general terms: Quantitative high-throughput screening tests each substance at several concentrations.
As to `CCn1c(C)c(C)c2cc(C(=O)NCCc3cc(OC)ccc3OC)ccc21`, the Potency is 31.6 µM (active).

With `CCOc1ccc(OCC)c(NC(=O)c2cc(C)nc3c2c(C)nn3-c2cccc(Cl)c2C)c1`, the Potency entry was “inactive”.

For `COc1ccc(-c2nn3c(=O)cc(CN4CCN(C(=O)c5ccc(OC)c(OC)c5)CC4)nc3s2)cc1`, the Potency entry was “inactive”.

For the compound `COc1cc(C2C(C#N)=C(N)Oc3n[nH]c(-c4ccccn4)c32)cc(OC)c1OC` (stereo unspecified), the Potency entry is “inactive”.

Consider `CCOc1cc(CNCc2ccccn2)ccc1OCC(=O)NC(C)(C)C`, for which the Potency was 50.1 µM (active).

`Cc1ccc(N(C)C(=O)C2CCN(S(=O)(=O)c3ccc4c(c3)CCCN4C(=O)C3CCC3)CC2)cc1`: the Potency result was “inactive”. `CCOc1cccc2cc(-c3cn4c(n3)sc3cc(C)ccc34)c(=O)oc12`: the Potency result was “inactive”. Under `O=C(c1cccs1)c1cn(CCOc2ccc(Cl)cc2)c2ccccc12` stands “inactive”. As for `CC(=O)c1cccc(NC(=O)c2nc(-c3ccccc3)n(-c3cccc(C)c3)n2)c1`, the entry is “inactive”.

As for `COc1ccccc1Nc1c2c(nc3ccc(NC(=O)/C=C/c4cc(OC)c(OC)c(OC)c4)cc13)CCCC2`, the Potency is 11.2 µM (active). As for `Cc1ccc2oc3c(c(=O)c2c1)C(c1ccc(O)cc1)N(Cc1ccc2c(c1)OCO2)C3=O` (stereo unspecified), the entry is “inactive”; as for `CCN(Cc1ccccc1)C(=O)c1cn(-c2cccc(OC)c2)c(=O)c2ccccc12`, “inactive”. As for `CCOc1ccc(OCC)c(NS(=O)(=O)c2ccc3[nH]c(=O)ccc3c2)c1`, the entry is “inactive”. As for `O=[N+]([O-])c1cc(Cl)cc(/C=N/NC(=S)Nc2cc(S(=O)(=O)N3CCOCC3)ccc2Cl)c1O`, the figure is 1.78 µM (active); as for `O=C(CC(=O)N/N=C\c1ccc(F)cc1)NCCc1ccccc1`, “inactive”; as for `COc1ccc(CCNC(=O)c2ccc3c(c2)sc2nc(-c4ccc(C)cc4)cn23)cc1OC`, “inactive”. For `Cc1cc(Nc2ccccc2)n(C(=O)c2ccc(N)cc2)n1`, the Potency result is “inactive”.

For `COCCNC(=O)/C(C#N)=C/c1cccc(OCc2ccccc2)c1`, the Potency result was “inactive”.

For `Cc1nc(NC(=O)c2cccc(Cl)c2)sc1-c1csc(Nc2cccc(Cl)c2)n1`, the Potency result is “inactive”. As to `CCCCc1nc2ccccc2c(=O)n1NC(=O)c1c(O)c2cccc3c2n(c1=O)CC3`, the Potency result was “inactive”. As to `COc1ccc(C)cc1Nc1nc(C)nc2c1oc1ccccc12`, the Potency entry was “inactive”. As for `CC(C)(C)c1ccc(NC(=O)COC(=O)CCc2nc3ccccc3c(=O)[nH]2)cc1`, the Potency result is “inactive”. As for `COC/C=C/C1=CC2=CC(=O)C(C)(OC(=O)CCC(=O)OC)C(=O)C2=CO1` (stereo unspecified), the figure is 50.1 µM (active); as for `COc1ccccc1-c1noc(CSc2nnc(-c3ccccc3)n2-c2ccc(C)c(C)c2)n1`, “inactive”; as for `CCCCN(C)c1nnc(NC(=O)Nc2ccc(Br)c(C)c2)s1`, “inactive”. As for `Cc1ccc(C(=O)Nc2cc3c(cc2N2CCCC2)n(C)c(=O)c(=O)n3C)cc1`, the Potency result was “inactive”. Under `Cc1cc(C)nc(N/N=C/c2c(C)oc3ccccc23)n1` stands “inactive”; under `COc1ccc(Cl)cc1NC(=O)CCS(=O)(=O)c1ccc(Br)cc1`, 8.91 µM (active). As for `COc1cccc(NC(=O)CN2C(=O)c3ccccc3Sc3ncccc32)c1`, the entry is “inactive”; as for `CCC(C)c1ccc2oc(-c3ccc(NC(=O)c4cc5ccccc5o4)cc3)nc2c1` (stereo unspecified), “inactive”; as for `CCC(=O)Nc1nc(C)c(C(=O)Nc2cccc(Cl)c2)s1`, “inactive”. Under `CCN(C(=O)Cc1nc(N)n[nH]1)C1(C(=O)Nc2ccccc2)CCCCC1` stands 20 µM (active). Regarding `Cc1ccc(NC(=O)c2cc3ccccc3o2)cc1`, the Potency entry was “inactive”.

On to `O=C(NCCc1ccccc1)c1cnc2sc(N3CCCC3)nn2c1=O`, for which the Potency entry was “inactive”. With `COc1cccc(-n2cc(C(=O)NCc3cccc(Cl)c3)c3ccccc3c2=O)c1`, the Potency entry is “inactive”.

Regarding `Cc1ccc(NC(=O)c2ccc3[nH]c(C)cc(=O)c3c2)c(C)c1`, the Potency entry was “inactive”.

Take `CC(=O)c1nn(-c2ccc(OC(F)(F)F)cc2)nc1Nc1ccccc1`: the Potency entry is “inactive”.

Turning to `Cc1nc(SCCOc2ccc(Cl)cc2)[nH]c(=O)c1Cc1ccccc1`, the Potency result was “inactive”. `O=C(Nc1cc(C(F)(F)F)ccc1Cl)c1nc2ccccc2nc1N1CCCCC1`: the Potency entry was “inactive”. Under `Cc1cc(C)cc(NS(=O)(=O)c2cc3c(cc2C)NC(=O)CO3)c1` stands “inactive”; under `CCCSc1ncc(Cl)c(C(=O)Nc2sc3c(c2C(=O)NCCOC)CCCC3)n1`, “inactive”; under `S=C(NCCc1ccccc1)Nc1ccccc1`, “inactive”. Take `COc1ccc(/C=C/C(=O)OCC(=O)Nc2cccc(Oc3ccccc3)c2)c(OC)c1`: the Potency result was “inactive”.

With `COc1ccc(-c2c(C#Cc3ccccc3)c3ccccc3n2C)cc1`, the Potency result is “inactive”. As for `O=C(CCCN1C(=O)/C(=C\c2ccco2)SC1=S)Nc1cccc2ccccc12`, the figure is 44.7 µM (active); as for `Cc1ccc(CNC(=O)c2c(O)nc3c(C)cccn3c2=O)cc1`, “inactive”; as for `S=C(Nc1cccc(Cl)c1)Nc1ccc2c(c1)OCCO2`, “inactive”. Turning to `O=C(COc1ccc(Cl)cc1)N(Cc1ccco1)Cc1ccco1`, the Potency entry is “inactive”. In the case of `O=C(O)c1cccc(N=NN2CCCCCC2)c1`, the Potency entry was “inactive”.

Take `Nc1ccc2nc3c(=O)[nH]c(=S)[nH]c3nc2c1`: the Potency is 31.6 µM (active). As for `Cc1cc(C)cc(NC(=S)NCc2ccc(F)cc2)c1`, the entry is “inactive”. As to `Cc1ccc(C2C=C(c3ccc(Cl)cc3)Nc3nc(NC(=O)CCC(=O)O)nn32)cc1` (stereo unspecified), the Potency was 79.4 µM (active).

As to `O=S(=O)(c1ccc(Cl)cc1)c1nnn2c1nc(NC1CCCC1)c1sccc12`, the Potency result is “inactive”. Under `Cc1ccc(Oc2ccc(N)cc2)cc1` stands 31.6 µM (active); under `c1ccc(COc2ccccc2CNCc2cccnc2)cc1`, “inactive”; under `COCC(C)NS(=O)(=O)c1ccc(N2CCCCS2(=O)=O)cc1` (stereo unspecified), “inactive”.

Regarding `CCc1cccc(C)c1Nc1c(-c2ccc(N(C)C)cc2)nc2ncccn12`, the Potency is 10 µM (active). As for `Cc1nc2nc(NCc3cccc(Br)c3)[nH]n2c(=O)c1Cc1ccccc1`, the entry is “inactive”; as for `COc1ccc(S(=O)(=O)c2c(Nc3cccc(Cl)c3)sc(C(=O)c3ccccc3)c2N)cc1`, “inactive”. Regarding `Cc1ccnc(N2CCCC(C(=O)NC3CC3)C2)n1` (stereo unspecified), the Potency result is “inactive”. As for `Cc1nn(-c2ccc(N3CCCCC3)nn2)c(C)c1CCC(=O)NCc1ccc(F)cc1`, the figure is 79.4 µM (active). As for `COc1ccc(Nc2ncc(C(=O)Nc3cc(C)ccc3OC)c3ccccc23)cc1`, the entry is “inactive”; as for `CCOc1ccc(C(=O)N2CCN(CCc3ccccn3)CC2)cc1`, “inactive”; as for `Cc1ccc(C2CCN(C(=O)c3cnn(-c4ccccc4Cl)c3C3CCN(C(=O)OC(C)(C)C)CC3)C2)cc1` (stereo unspecified), “inactive”. Under `Cc1ccc(OCCCCN2CCCCC2)c(Br)c1` stands 50.1 µM (active); under `COc1ccc(NC(=O)N2CCC(Cc3ccccc3)CC2)cc1`, “inactive”.
